# Results from PubChem BioAssay AID2116 (The Scripps Research Institute Molecular Screening Center, 2009).
# The source made the active and inactive calls. No rule for the calls is given here.
# Biological target: Mucolipin-2 (Homo sapiens) (UniProt Q8IZK6)
# Experiment: activators of mucolipin-3 and mucolipin-2 – cell-based, patch clamp, Fura-2 profiling panel (AID 2116)
# Details: HEK293 cells, TRPML2 Fura-2 Imaging; at 10 µM; active compounds read high
row,SMILES,activation
1,Cc1ccc(S(=O)(=O)Nc2ccccc2-c2ccccc2)cc1,< 1% (inactive)
2,O=S(=O)(NC1CCCCC1N1CCOCC1)c1ccc(Cl)cc1 (stereo not given),54.5% (active)
3,O=S(=O)(Nc1ccccc1N1CCOCC1)c1ccc(Cl)s1,7.14% (inactive)
4,Cc1ccc(N2CCN(S(=O)(=O)N3CCCCC3)CC2)c(C)c1,23.5% (active)
5,O=S(=O)(Nc1ccccc1N1CCCCC1)c1ccc(Cl)s1,< 1% (inactive)
